# According to PubChem BioAssay (NCI):
# Compounds without any hit were thinned out: in the full panel of roughly 83,000, 20% have a hit.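 Assay: single dose, 48 h. Readout: percent growth (0 = no net growth; negative = cell death). Active: <10.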 Activity calls are given as the source filed them.
# How the values were obtained:
# Test in all cases: NCI-60 one-dose screen, 48 h (100 = growth as untreated, 0 = no growth, -100 = all killed)
# Conditions in all cases: 10 µM unless noted
# BT-549 breast = test system: BT-549 breast
# MDA-MB-435 melanoma = test system: MDA-MB-435 melanoma
# SW-620 colon = test system: SW-620 colon
# MCF7 breast = test system: MCF7 breast
# HCT-116 colon = test system: HCT-116 colon
# HCC-2998 colon = test system: HCC-2998 colon
# KM12 colon = test system: KM12 colon
SMILES,growth (BT-549 breast),growth (MDA-MB-435 melanoma),growth (SW-620 colon),growth (MCF7 breast),growth (HCT-116 colon),growth (HCC-2998 colon),growth (KM12 colon)
COC(=O)[C@]12CC[C@@H](C)[C@H](C)[C@@H]1C1=CC[C@@H]3[C@@]4(C)C(C=O)=C[C@@](C)(COC(C)=O)[C@@H]4C(=O)C[C@@]3(C)[C@]1(C)CC2,32.4% (inactive),50.5% (inactive),29.1% (inactive),22.7% (inactive),5.18% (active),40% (inactive),28.4% (inactive)
CCN(CC)S(=O)(=O)c1cccc(-c2ccc3c(NC(=O)C4CC4)n[nH]c3c2)c1,1.05% [6.25 µM] (active),7.53% [6.25 µM] (active),26.1% [6.25 µM] (inactive),6.78% [6.25 µM] (active),11.9% [6.25 µM] (inactive),43.9% [6.25 µM] (inactive),12.6% [6.25 µM] (inactive)
COC(=O)[C@]12CC[C@@H](C)[C@H](C)[C@@H]1C1=CC[C@@H]3[C@@]4(C)C(C=O)=C[C@@](C)(COS(C)(=O)=O)C4[C@H](O)C[C@@]3(C)[C@]1(C)CC2 (stereo partly drawn),-49.6% (active),-21.5% (active),-51.4% (active),-16% (active),-85.3% (active),-85% (active),-75.4% (active)
O=C1Nc2ccccc2/C1=C/c1cn(C(=O)c2ccc(Cl)cc2)c2ccccc12,96.4% (inactive),110% (inactive),102% (inactive),59.1% (inactive),91.6% (inactive),–,40.9% (inactive)
O=C(N/N=C/C=C/c1ccc([N+](=O)[O-])o1)c1cc2ccccc2cc1O,-9.91% (active),-24.2% (active),-75.6% (active),-61.3% (active),-92.8% (active),-100% (active),-67.3% (active)
CC(C)C(=O)Nc1n[nH]c2cc(-c3cccc(NS(=O)(=O)C4CC4)c3)ccc12,42.3% (inactive),12.9% (inactive),74.5% (inactive),33.2% (inactive),52.5% (inactive),83.4% (inactive),61.3% (inactive)
CCCCCCCCCOc1c(OC)cc(C2CC(=O)Nc3c2c(C)nn3-c2nc3ccccc3[nH]2)cc1OC (stereo not drawn),-16.7% (active),-47.4% (active),-29.2% (active),4.28% (active),0.609% (active),10% (inactive),-53.1% (active)
COc1ccccc1NC(=O)N/C(N)=N/c1nc2ccccc2s1,50.8% (inactive),-18.6% (active),25.6% (inactive),20.3% (inactive),13.4% (inactive),28.6% (inactive),10.4% (inactive)
COc1cc(C2NC(=O)c3ccccc3N2)ccc1OCCCCCOc1c(OC)cc(C2=NOC(c3cc(OC)c(OC)c(OC)c3)C2)cc1OC (stereo not drawn),1.13% (active),23.3% (inactive),92.8% (inactive),32.3% (inactive),60% (inactive),80.5% (inactive),91.2% (inactive)
COC(=O)c1c2c(c(C)[n+]([O-])c1C)C(=O)C(NCc1ccc(F)c(Cl)c1)=CC2=O,43.7% (inactive),-82.4% (active),5.47% (active),-32.8% (active),0.429% (active),13.3% (inactive),11.5% (inactive)
COc1ccc(NC(=O)CSc2nnc(-c3cc(-c4ccc(S(N)(=O)=O)cc4)nc4ccccc34)n2-c2ccccc2)cc1,–,92.2% (inactive),97.6% (inactive),78.8% (inactive),73.9% (inactive),101% (inactive),92.7% (inactive)
O=C(CSc1nccc(Nc2ccc(S(=O)(=O)Nc3nccs3)cc2)n1)c1ccc(F)cc1,–,104% (inactive),99.6% (inactive),96.9% (inactive),95.9% (inactive),107% (inactive),106% (inactive)
O=C(/C=C/c1cccc(O)c1)c1cccc(-n2cc(-c3ccc4ccccc4c3)[nH]c2=O)c1,-29.8% (active),-15.6% (active),-55.1% (active),-32.2% (active),-100% (active),44.3% (inactive),-72% (active)
CCCCCCCCCCN(CCCCCCCCCC)CC(=O)c1ccc2cc(Br)c3ccccc3c2c1,72% (inactive),33.3% (inactive),-94.2% (active),99% (inactive),-22.8% (active),–,-13.9% (active)
O=C(/C=C/c1c(Cl)nc2sccn12)c1ccc(F)c(F)c1,71.6% (inactive),82.6% (inactive),77.3% (inactive),45.2% (inactive),69.5% (inactive),–,83% (inactive)
Cc1cc(NCCCCNc2ccnc3cc(Cl)ccc23)nc(Nc2ccc(C(=O)N3CCCC3)cc2)n1,93.2% (inactive),-45% (active),-11.8% (active),12.7% (inactive),2.57% (active),8.57% (active),55.7% (inactive)
N#CC1=C(/N=C/c2ccccc2)Oc2c(ccc3ccccc23)C1c1ccccc1 (stereo not drawn),4.18% (active),-42.1% (active),23.9% (inactive),14.6% (inactive),8.77% (active),–,19.2% (inactive)
COC(=O)[C@]12CC[C@@H](C)[C@H](C)[C@@H]1C1=CC[C@@H]3[C@@]4(C)C(C=O)=C[C@@](C)(COS(C)(=O)=O)[C@@H]4C(=O)C[C@@]3(C)[C@]1(C)CC2,42.9% (inactive),62.3% (inactive),35.9% (inactive),18.3% (inactive),5.35% (active),43.4% (inactive),23.1% (inactive)
Nc1n[nH]c2cc(F)c([C@@H]3Nc4c(F)cc5[nH]ncc5c4[C@H]4C5CCC(C5)[C@@H]34)cc12 (stereo partly drawn),-0.757% (active),-33.4% (active),26.8% (inactive),21.6% (inactive),-21.2% (active),7.27% (active),-40.5% (active)
COc1ccc(/C=N\NC(=O)c2cc(-c3ccc(Br)cc3)n(-c3ccc(S(N)(=O)=O)cc3)n2)cc1,76.1% (inactive),-43.8% (active),36.9% (inactive),18.3% (inactive),28.4% (inactive),66% (inactive),30.8% (inactive)
Cc1cccc(-c2nc(N(C)c3ccc4ncsc4c3)c3ccccc3n2)n1,87.1% (inactive),-3.29% (active),57.9% (inactive),45% (inactive),65.2% (inactive),84.2% (inactive),55.4% (inactive)
COc1cccc(/C=C/C(=O)c2c(C)nc3ccccc3c2/C=C/c2ccc(C)cc2)c1OC,69.1% (inactive),55.5% (inactive),31% (inactive),13.8% (inactive),8.38% (active),36.4% (inactive),65.6% (inactive)
